# Values joined by “and” are separate entries in the source; they are usually repeats but may differ in a detail not shown here. Equal entries are not always repeated. Inconclusive results are not listed. A call without a number means that no potency is given here. Some structures have more than one record in an assay (separate samples or runs), and their calls can disagree. Active and inactive are the calls of the source. Unless noted, the call rests on the fitted dose curve; in most records, active means well fitted curve in the direction sought with a large enough effect in the repeat runs; inconclusive means weak or mixed curves; inactive means no such curve, though single readings can be large; an effect the other way counts as inactive or inconclusive.
# Tests used:
# [1] = molecular target: Cytochrome P450 2D6 (Homo sapiens) (UniProt P10635); experiment: Cytochrome P450 family 2 subfamily D member 6 (CYP2D6) small molecule antagonists: luciferase biochemical (cell-free) qHTS assay (AID 1645840); further: nearly all actives have a fitted effect of over 55% in size; further: potency means the concentration at half of the fitted maximal effect
# Summary of the method: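 P450-Glo CYP2D6 system: proluciferin substrate converted by enzyme to luciferin, read by luminescence proportional to activity. Enzyme-substrate mix with compound 10 min at room temperature, then NADPH regeneration 1 h before detection reagent.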
# [2] = molecular target: Cytochrome P450 2C9 (Homo sapiens) (UniProt P11712); experiment: Cytochrome P450 family 2 subfamily C member 9 (CYP2C9) small molecule antagonists: luciferase biochemical (cell-free) qHTS assay (AID 1645842); further: nearly all actives have a fitted effect of over 55% in size; further: potency means the concentration at half of the fitted maximal effect
# Summary of the method: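 P450-Glo CYP2C9 system: proluciferin substrate with enzyme in mix containing 0.4% BSA, 10 min at room temperature, then NADPH regeneration solution added and incubated 1 h at 37C. Detection reagent stopped reaction; luminescence read after 20 min as RLU.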
# [3] = Primary qHTS for inhibitors of nuclear receptor binding SET domain protein 2 (NSD2) in an isogenic RCH-ACV NSD2 p.E1099K mutant (9B) (AID 1645876; active means well fitted curve in the direction sought with a large enough effect; an effect the other way counts as inactive or inconclusive; further: nearly all actives have a fitted effect of over 70% in size; further: potency means the concentration at half of the fitted maximal effect)
# [4] = molecular target: Cytochrome P450 3A4 (Homo sapiens) (UniProt P08684); experiment: Cytochrome P450 family 3 subfamily A member 4 (CYP3A4) small molecule antagonists: luciferase qHTS assay (AID 1645841); further: nearly all actives have a fitted effect of over 45% in size; further: potency means the concentration at half of the fitted maximal effect
# Summary of the method: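 Luminescent CYP3A4 activity readout: compounds plus enzyme-substrate mix 10 min at room temperature, reaction started with NADPH regenerating system for 1 h, stopped with detection reagent, read after 20 min. Ketoconazole served as control.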
# [5] = molecular target: N-terminal Xaa-Pro-Lys N-methyltransferase 1 (Homo sapiens) (UniProt Q9BV86); experiment: Confirmatory qHTS for Inhibitors of N-terminal methyltransferase 1 (NTMT1): MTaseGlo Assay (AID 1645874; active means well fitted curve in the direction sought with a large enough effect; an effect the other way counts as inactive or inconclusive; further: nearly all actives have a fitted effect of over 65% in size; further: potency means the concentration at half of the fitted maximal effect)
# Summary of the method: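 Inhibition was derived from luminescence after SAH-to-ATP conversion, scaled between no-enzyme and DMSO wells, then fitted by 4-parameter Hill. Conditions: 125 nM NTMT1, 100 uM SAM, 1 uM SPKRIA, 30 min RT.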
# [6] = Primary qHTS for inhibitors of nuclear receptor binding SET domain protein 2 (NSD2) in an RCH-ACV wild type WT cells (2C) (AID 1645877; active means well fitted curve in the direction sought with a large enough effect; an effect the other way counts as inactive or inconclusive; further: nearly all actives have a fitted effect of over 70% in size; further: potency means the concentration at half of the fitted maximal effect)
# [7] = A High-Content qHTS Against Drug Library for the Identification of Small Molecules that Inhibit DYT1 Early Onset Primary Dystonia-Associated Cell Pathology (AID 1645839; calls by dose curve; further: series mostly up to about 46 µM)
# Summary of the method: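 High-content imaging quantified EGFP-TorsinA mislocalization in HEK293-derived cells inducibly expressing DYT1 mutant torsinA, after 48 h exposure to compound given together with tetracycline induction. Cell count served as a toxicity channel alongside %pathology.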
# [8] = Cell Viability qHTS for small molecule stabilizers of the endoplasmic reticulum resident proteome (AID 1508629; active means well fitted curve in the direction sought with a large enough effect; an effect the other way counts as inactive or inconclusive;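 further: potency means the concentration at half of the fitted maximal effect; compound exposure about 46 h in total before the viability read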); settings: cell viability counter-screen, 100 nM thapsigargin for final 4 h
# Chain of Cytochrome P450 2C9 (Homo sapiens) (P11712 whole entry, looked up): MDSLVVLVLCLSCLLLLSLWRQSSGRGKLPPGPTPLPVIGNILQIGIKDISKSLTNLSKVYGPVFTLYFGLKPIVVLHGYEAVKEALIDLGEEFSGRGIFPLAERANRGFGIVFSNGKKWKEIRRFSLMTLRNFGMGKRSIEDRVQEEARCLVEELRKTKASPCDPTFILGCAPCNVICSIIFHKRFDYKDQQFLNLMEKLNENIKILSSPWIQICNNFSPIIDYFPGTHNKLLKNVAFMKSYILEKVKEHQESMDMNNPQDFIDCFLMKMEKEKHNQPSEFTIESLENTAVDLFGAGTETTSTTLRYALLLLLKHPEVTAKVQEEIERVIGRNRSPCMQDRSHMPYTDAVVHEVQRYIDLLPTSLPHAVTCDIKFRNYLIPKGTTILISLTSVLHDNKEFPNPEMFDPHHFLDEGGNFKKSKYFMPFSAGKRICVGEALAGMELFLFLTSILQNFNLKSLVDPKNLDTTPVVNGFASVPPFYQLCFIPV
# Chain of Cytochrome P450 3A4 (Homo sapiens) (P08684 whole entry, looked up): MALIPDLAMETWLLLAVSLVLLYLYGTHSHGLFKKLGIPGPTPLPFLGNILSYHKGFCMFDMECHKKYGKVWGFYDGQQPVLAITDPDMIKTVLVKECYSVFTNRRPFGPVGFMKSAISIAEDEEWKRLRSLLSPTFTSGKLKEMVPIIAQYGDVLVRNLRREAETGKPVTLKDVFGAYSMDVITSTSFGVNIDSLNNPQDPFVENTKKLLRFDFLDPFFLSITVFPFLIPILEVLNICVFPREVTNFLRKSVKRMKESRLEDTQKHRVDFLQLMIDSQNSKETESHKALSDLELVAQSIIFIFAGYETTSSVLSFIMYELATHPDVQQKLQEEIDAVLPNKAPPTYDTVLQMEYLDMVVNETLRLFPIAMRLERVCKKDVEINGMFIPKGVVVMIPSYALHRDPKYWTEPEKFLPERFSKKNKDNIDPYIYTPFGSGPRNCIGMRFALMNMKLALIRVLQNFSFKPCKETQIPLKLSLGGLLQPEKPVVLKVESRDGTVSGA
# Chain of Cytochrome P450 2D6 (Homo sapiens) (P10635 whole entry, looked up): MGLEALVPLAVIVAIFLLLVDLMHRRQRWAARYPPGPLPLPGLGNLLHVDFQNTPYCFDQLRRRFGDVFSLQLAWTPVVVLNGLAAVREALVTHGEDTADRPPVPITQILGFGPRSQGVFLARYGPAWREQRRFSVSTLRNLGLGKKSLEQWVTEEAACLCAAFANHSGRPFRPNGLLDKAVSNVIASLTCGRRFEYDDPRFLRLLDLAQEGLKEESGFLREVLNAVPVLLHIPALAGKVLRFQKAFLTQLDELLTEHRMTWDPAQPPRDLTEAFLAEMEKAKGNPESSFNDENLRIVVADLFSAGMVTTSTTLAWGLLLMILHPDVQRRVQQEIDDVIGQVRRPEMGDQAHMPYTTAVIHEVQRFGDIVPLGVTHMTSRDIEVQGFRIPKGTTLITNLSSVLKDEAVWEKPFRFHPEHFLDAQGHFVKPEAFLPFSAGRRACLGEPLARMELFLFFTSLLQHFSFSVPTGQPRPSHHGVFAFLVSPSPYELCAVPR
# Chain of N-terminal Xaa-Pro-Lys N-methyltransferase 1 (Homo sapiens) (Q9BV86 whole entry, looked up): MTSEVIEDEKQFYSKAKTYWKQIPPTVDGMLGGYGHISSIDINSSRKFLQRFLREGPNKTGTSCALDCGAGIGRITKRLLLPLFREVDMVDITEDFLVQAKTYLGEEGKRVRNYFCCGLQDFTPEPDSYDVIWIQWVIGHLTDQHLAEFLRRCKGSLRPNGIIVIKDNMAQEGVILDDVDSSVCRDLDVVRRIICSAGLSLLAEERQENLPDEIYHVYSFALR
smiles,measurement,setting,value
OC[C@H]1O[C@@H](n2cnc3c2NC=NC[C@H]3O)C[C@@H]1O,Potency,[1],inactive
same,Potency,[2],inactive
same,Potency,[3],inactive
c1ccc(Nc2nc3c(s2)CCCc2[nH]ncc2-3)nc1,Potency,[1],26.8 µM (active)
COc1cc2c(Nc3ccc(Cl)c(Cl)c3F)ncnc2cc1OCC1C[C@@H]2CN(C)C[C@@H]2C1 (some centres undefined),Potency,[1],16.9 µM (active)
same,Potency,[4],inactive
same,Potency,[5],15.1 µM (active)
same,Potency,[3],2.95 µM (active)
same,Potency,[6],2.63 µM (active) and 1.86 µM (active)
O=C(C1CC1)N1CC[C@@H](Cc2n[nH]c(=O)n2-c2ccc(-c3ccc4occc4c3)cc2)C1,Potency,[1],13.5 µM (active)
same,Potency,[4],6.74 µM (active)
same,Potency,[2],6.74 µM (active)
same,Potency,[3],inactive and 16.6 µM (active)
NC(=O)c1ncn(C2OC(CO)C(O)C2O)n1 (centres undefined),Potency,[1],inactive
CCCCCCCC(=O)O,Potency,[1],inactive
same,Potency,[2],inactive
COc1cccc2c1CCC[C@H]2CN(C)CCc1ccc2ccoc2c1,Potency,[1],0.0535 µM (active)
same,Potency,[2],0.425 µM (active)
CCCCN(CCCC)C(=O)CN1C[C@H](c2ccc3c(c2)OCO3)[C@@H](C(=O)O)[C@@H]1c1ccc(OC)cc1,Potency,[1],19 µM (active)
same,Potency,[2],21.3 µM (active)
same,Potency,[3],inactive
CNC1CCN(C(Cc2cccc(-c3ccncc3)c2)C(=O)c2sc3c(F)ccc(F)c3c2Cl)CC1 (centres undefined),Potency,[1],0.19 µM (active)
same,Potency,[4],0.12 µM (active)
same,Potency,[2],10.7 µM (active)
C[C@H]1CN(C[C@H](Cc2ccccc2)C(=O)NCC(=O)O)CC[C@@]1(C)c1cccc(O)c1,Potency,[1],inactive
same,Potency,[2],inactive
same,Potency,[3],inactive
same,Potency,[6],inactive
CC(C)N=c1cc2n(-c3ccc(Cl)cc3)c3ccccc3nc-2cc1Nc1ccc(Cl)cc1,Potency,[1],1.34 µM (active)
OCC(S)CS (centres undefined),Potency,[1],16.9 µM (active)
same,Potency,[2],2.68 µM (active)
Cc1c(C)c2c(c(C)c1O)CC[C@@](C)(CCC[C@H](C)CCC[C@H](C)CCCC(C)C)O2,Potency,[1],inactive
same,Potency,[2],inactive
Cc1cc(Nc2ncc(Cl)c(Nc3ccccc3S(=O)(=O)C(C)C)n2)c(OC(C)C)cc1C1CCNCC1,Potency,[1],16.9 µM (active)
same,Potency,[2],3.38 µM (active)
same,Potency,[3],3.25 µM (active) and 5.25 µM (active)
Nc1nc(N)c2nc(CNc3ccc(C(=O)N[C@@H](CCC(=O)O)C(=O)O)cc3)cnc2n1,Potency,[1],inactive
same,Potency,[4],inactive
same,Potency,[2],inactive
c1ccc(C(OC2CCN(CCCc3nn[nH]n3)CC2)c2ccccc2)cc1,Potency,[1],6.01 µM (active)
same,Potency,[4],inactive
same,Potency,[2],inactive
same,Potency,[3],inactive
same,Potency,[6],inactive
O=C(O)CCC(=O)C(=O)O,Potency,[1],inactive
same,Potency,[2],inactive
Nc1c(N=Nc2ccc(-c3ccc(N=Nc4cc(S(=O)(=O)O)c5ccccc5c4N)cc3)cc2)cc(S(=O)(=O)O)c2ccccc12,Potency,[1],7.56 µM (active)
C[C@@H]1[C@H](O)[C@@H](C)/C=C/C=C\C=C\C=C\C=C\C=C\C=C\[C@H](O[C@@H]2O[C@H](C)[C@@H](O)[C@H](N)[C@@H]2O)C[C@@H]2O[C@](O)(C[C@@H](O)C[C@@H](O)[C@H](O)CC[C@@H](O)C[C@@H](O)CC(=O)O[C@H]1C)C[C@H](O)[C@H]2C(=O)O (stereo in doubt),Potency,[1],inactive
same,Potency,[2],inactive
N#Cc1ccc2[nH]c(O)c(-c3ccc(CN4CCOCC4)cn3)c2c1,Potency,[1],12 µM (active) and 6.74 µM (active)
same,Potency,[2],inactive and 16.9 µM (active)
CC(=O)OC(C)OC(=O)C(C)c1ccc(-c2ccccc2)c(F)c1 (centres undefined),outcome,[7],inactive
same,Potency,[2],9.77 µM (active)
same,Potency,[3],inactive
same,Potency,[6],inactive
CC(=O)c1cnc2ccc(-c3cc(Cl)c(O)c(Cl)c3)nc2c1NC1CCC(CN(C)C)CC1 (centres undefined),Potency,[1],inactive
same,Potency,[2],inactive
same,Potency,[3],30.3 nM (active) and 3.7 nM (active)
O=C(O)c1cc(=O)c2c3nc4ccccc4oc-3cc(=O)c2[nH]1,Potency,[1],1.9 µM (active)
same,Potency,[2],26.8 µM (active)
O=C1C[C@@H](c2ccc(O)cc2)Oc2cc(O)ccc21,Potency,[1],inactive
same,Potency,[2],12 µM (active)
COCCN(C)Cc1ccc2nc3sc(C(=O)N(C)C4CCCCC4)cn3c2c1,Potency,[1],inactive
same,Potency,[4],inactive
same,Potency,[3],inactive
same,Potency,[6],inactive
COC(=O)C1=C(C)NC(C)=C(C(=O)OCCCN2CCC(c3ccccc3)(c3ccccc3)CC2)[C@H]1c1cccc([N+](=O)[O-])c1,Potency,[8],25.1 µM (active) and 28.2 µM (active)
CCCCC(C)(O)C/C=C/[C@H]1[C@H](O)CC(=O)[C@@H]1CCCCCCC(=O)OC (some centres undefined),Potency,[1],10.7 µM (active)
same,Potency,[2],2.68 µM (active)
c1nc(NC2CCCCCC2)c2cc(CNC[C@H]3CCCO3)sc2n1,Potency,[1],19 µM (active)
CCOc1ccc(C(Nc2ccccn2)c2ccc3ccc(C)nc3c2O)cc1C (centres undefined),Potency,[1],inactive
same,Potency,[2],4.77 µM (active)
O=C(Nc1cccnn1)N1CCC(=Cc2cccc(Oc3ccc(C(F)(F)F)cn3)c2)CC1,Potency,[1],10.7 µM (active)
same,Potency,[2],inactive
same,Potency,[3],11.5 µM (active)
Clc1cc(Cl)c(OCC#CI)cc1Cl,Potency,[1],0.674 µM (active)
same,Potency,[2],6.01 µM (active)
O=C1CC(c2ccc([N+](=O)[O-])cc2)=NN1c1ccccc1,Potency,[1],inactive
same,Potency,[2],13.5 µM (active)
same,Potency,[3],inactive
COC(=O)CCC(=O)CN,Potency,[1],inactive
same,Potency,[2],inactive
COc1c(C)c(C(=O)c2ccc(N)c(C(=O)O)c2)n2ccccc12,Potency,[1],inactive
same,Potency,[2],12 µM (active) and 10.7 µM (active)
same,Potency,[5],inactive
same,Potency,[3],inactive
O=C1N(CC2CCCCN2)CCN1c1ccccc1 (centres undefined),Potency,[1],15.1 µM (active)
same,Potency,[2],inactive
same,Potency,[3],inactive
CC[C@@H](c1ccc(F)c(F)c1)n1c(C(=O)OC)c(-c2ccno2)[nH]c1=S,Potency,[1],inactive
same,Potency,[2],0.756 µM (active)
same,Potency,[5],inactive
O=C(Nc1ccc(Br)cc1)c1cc(Br)c(Br)s1,Potency,[1],9.52 µM (active)
same,Potency,[2],21.3 µM (active)

# Reference: PubChem BioAssay (NCATS)
